Data taken from PubChem BioAssay (Tox21).
Values without a mark were called inactive. Records with an inconclusive call do not appear. Where a call stands in place of a potency, no number is given. Activity calls are given as the source filed them. Unless noted, calls come from the whole dose curve; as a rule, active = well fitted curve in the direction sought with a large enough effect in the repeat runs; inconclusive = weak or mixed curves; inactive = no such curve, though single readings can be large; an effect the other way counts as inactive or inconclusive.

What was measured:
[1] = qHTS assay to identify small molecule antagonists of the estrogen receptor alpha (ER-alpha) signaling pathway using the BG1 cell line in the presence of 0.1 nM 17-beta-estradiol - cell viability counter screen (AID 1259241); note: nearly all actives have a fitted effect of over 40% in size; note: potency is the fitted concentration of half-maximal effect
How it was run: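 Live-cell protease activity (CellTiter-Fluor fluorescence, 30 min) was read in the same wells after VM7Luc4E2 cells had been exposed to compounds with 0.1 nM 17beta-estradiol for 22 hr at 37C.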

[2] = qHTS assay to identify small molecule phospholipidosis (PLD) inducers (AID 1259344; active = well fitted curve in the direction sought with a large enough effect; an effect the other way counts as inactive or inconclusive)
How it was run: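 After 4 h attachment on collagen I, HepG2 cells were dosed with compound alongside LipidTOX Red, kept 24 h at 37 C, fixed, and imaged for lamellar phospholipid pits.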

[3] = qHTS assay to identify small molecule HDAC inhibitors (AID 1259364);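 note: wild-type HCT-116 cells with endogenous class I/II HDAC activity; top concentration of the series differs between compounds; nearly all actives have a fitted effect of over 45% in size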
How it was run: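 HCT-116 wt cells, 1,500/well, overnight attach. Compounds (DMSO) 2 h, 37 °C. HDAC-Glo I/II, 30 min RT. Luminescence.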

[4] = qHTS assay to identify small molecule HDAC inhibitors - cell viability counter screen (AID 1259365); note: series mostly up to about 92 µM; nearly all actives have a fitted effect of over 50% in size
How it was run: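 HCT-116 (wild type), 1,500 cells/well, overnight 37C/5% CO2; compound in DMSO 2hr; CellTiter-Glo 30min RT; luminescence read.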

[5] = qHTS assay to identify small molecule agonists of the sonic hedgehog signaling (Shh) pathway (AID 1259368; calls by dose curve;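 note: NIH/3T3-derived 3T3Gli1-Luc cells carrying a stable Gli1-driven firefly luciferase reporter; series mostly up to about 92 µM; nearly all actives have a fitted effect of over 15% in size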)
How it was run: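 Following a 24 hr incubation with DMSO-dissolved compounds at 37 C, 5% CO2, Gli1-Luc NIH/3T3-derived cells received luciferase reagent for 30 min at room temperature prior to luminescence measurement.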

[6] = qHTS assay to identify small molecule antagonists of the sonic hedgehog signaling (Shh) pathway (AID 1259369; calls by dose curve; note: nearly all actives have a fitted effect of over 45% in size; note: potency is the fitted concentration of half-maximal effect)
How it was run: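 Read-out is luminescence from a firefly luciferase gene controlled by the Gli1 response element, in 3T3Gli1-Luc cells pre-incubated 4hr then exposed to compounds and conditioned medium for 24hr.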

[7] = qHTS assay to identify small molecule antagonists of the estrogen receptor beta (ER-beta) signaling pathway - cell viability counter screen (AID 1259382); note: series mostly up to about 92 µM; nearly all actives have a fitted effect of over 55% in size
How it was run: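 CellTiter-Glo ATP luminescence measured after the LiveBLAzer read in the same wells; ER-beta-UAS-bla HEK293T cells, 16 hr compound treatment with 1nM 17-beta-estradiol agonist at 37C, 5% CO2.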

[8] = qHTS assay to identify small molecule agonists or antagonists of the thyroid stimulating hormone receptor (TSHR) signaling pathway - wild type cell line counter screen (AID 1259384; calls by dose curve)
How it was run: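 Wild-type HEK293 cells were plated 18 h at 37 C/5% CO2, pin-dosed with compound plus Ro20-1724 medium, held 30 min at room temperature, then given cAMP-d2 and anti-cAMP-cryptate; fluorescence was read after 1 h. Fifteen concentrations, triplicate.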

[9] = molecular target: Estrogen receptor (Homo sapiens) (UniProt P03372); experiment: qHTS assay to identify small molecule antagonists of the estrogen receptor alpha (ER-alpha) signaling pathway using the BG1 cell line in the presence of 0.1 nM 17-beta-estradiol (AID 1259244); note: nearly all actives have a fitted effect of over 50% in size; note: potency is the fitted concentration of half-maximal effect
How it was run: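 Luciferase signal from VM7Luc4E2 ERE-reporter cells, co-dosed with test compound and 0.1 nM final 17beta-estradiol for 22 h, read with ONE-Glo.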

[10] = molecular target: Estrogen receptor beta (Homo sapiens) (UniProt Q92731); experiment: qHTS assay to identify small molecule agonists of the estrogen receptor beta (ER-beta) signaling pathway (AID 1259377; active = well fitted activation curve with a large enough effect in the signal ratio in the repeat runs, not every such curve was filed as active; the % refers to the signal ratio)
How it was run: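 Beta-lactamase reporter readout: fluorescence of LiveBLAzer B/G FRET substrate after 2 h at room temperature, following 16 h compound treatment of ER-beta-UAS-bla HEK293T cells at 37C in 2% charcoal-stripped FBS medium.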

[11] = qHTS assay to identify small molecule agonists of the androgen receptor (AR) signaling pathway in the presence of an antagonist - cell viability counter screen (AID 1259379); note: nearly all actives have a fitted effect of over 25% in size; note: potency is the fitted concentration of half-maximal effect
How it was run: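 Each compound was tested at 15 concentrations on MDA-kb2 cells in the presence of 3.0uM nilutamide. Viability was measured by CellTiter-Fluor fluorescence after a 16 hr incubation at 37C in a CO2-free atmosphere.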

[12] = qHTS assay to identify small molecule agonists of the estrogen receptor beta (ER-beta) signaling pathway - cell viability counter screen (AID 1259380); note: nearly all actives have a fitted effect of over 30% in size; note: potency is the fitted concentration of half-maximal effect
How it was run: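 Compounds dissolved in DMSO were pin-transferred onto ER-beta-UAS-bla HEK293T cells that had settled 6 hr, and exposure ran 16 hr at 37C. Following the reporter read, CellTiter-Glo luminescence after 30 min at room temperature indicated cytotoxicity.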

[13] = molecular target: Estrogen receptor (Homo sapiens) (UniProt P03372); experiment: qHTS assay to identify small molecule agonists of the estrogen receptor alpha (ER-alpha) signaling pathway in the presence of an antagonist (AID 1259383; calls by dose curve; note: top concentration of the series differs between compounds; nearly all actives have a fitted effect of over 15% in size)
How it was run: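 Luminescent ERE-luciferase reporter, VM7Luc4E2 cells (endogenous ER-alpha); 10.0nM ICI-182,780 final; 15-point compound titration; 22hr at 37C; ONE-Glo, 30min RT.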

[14] = molecular target: Thyrotropin receptor (Homo sapiens) (UniProt P16473); experiment: qHTS assay to identify small molecule antagonists of the thyroid stimulating hormone receptor (TSHR) signaling pathway (AID 1259385; calls by dose curve; note: nearly all actives have a fitted effect of over 20% in size)
How it was run: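 TSHR-HEK293 cells were plated and held 18 h at 37C/5% CO2, then given compound plus Ro20-1724 and stimulated with TSH at 1.5 ng/mL final. After 30 min at room temperature, cAMP was detected with cAMP-d2/anti-cAMP-cryptate (1 h) by fluorescence.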

[15] = qHTS assay to identify small molecule agonists of the sonic hedgehog signaling (Shh) pathway - cell viability counter screen (AID 1259366); note: nearly all actives have a fitted effect of over 50% in size; note: potency is the fitted concentration of half-maximal effect
How it was run: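 CellTiter-Fluor fluorescence read-out, 1 hr at 37C, added after 23hr compound exposure. Cells: 3T3 Gli1-Luc, an NIH/3T3 clone with stably integrated Gli1-Luc reporter, plated 4hr before compound.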

[16] = qHTS assay to identify small molecule antagonists of the sonic hedgehog signaling (Shh) pathway - cell viability counter screen (AID 1259367); note: nearly all actives have a fitted effect of over 55% in size
How it was run: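 Conditioned medium drove Shh signaling in 3T3 Gli1-Luc cells exposed to compounds at 37C and 5% CO2. Viability was determined from CellTiter-Fluor fluorescence, with reagent incubated 1 hr after 23 hr of treatment.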

[17] = molecular target: Estrogen receptor beta (Homo sapiens) (UniProt Q92731); experiment: qHTS assay to identify small molecule antagonists of the estrogen receptor beta (ER-beta) signaling pathway (AID 1259378; active = well fitted inhibition curve with a large enough effect in the signal ratio in the repeat runs, not every such curve was filed as active; the % refers to the signal ratio)
How it was run: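 ER-beta-UAS-bla HEK293T (GripTite) cells in 2% charcoal-stripped FBS medium were preincubated 6 hr at 37C, dosed with compound, then stimulated with 1 nM E2 (final) for 16 hr; beta-lactamase reporter read by B/G FRET fluorescence after 2 hr substrate loading.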

[18] = molecular target: Androgen receptor (Homo sapiens) (UniProt P10275); experiment: qHTS assay to identify small molecule agonists of the androgen receptor (AR) signaling pathway in the presence of an antagonist (AID 1259381; calls by dose curve; note: nearly all actives have a fitted effect of over 15% in size)
How it was run: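 Plated MDA-kb2 cells (3,000/well) were pre-incubated 5hr, given nilutamide (3.0uM final) or buffer, then dosed with compounds in DMSO at 15 concentrations. Luciferase activity was quantified by luminescence after 16hr at 37C.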

Chain of Estrogen receptor (Homo sapiens) (P03372 whole entry, looked up): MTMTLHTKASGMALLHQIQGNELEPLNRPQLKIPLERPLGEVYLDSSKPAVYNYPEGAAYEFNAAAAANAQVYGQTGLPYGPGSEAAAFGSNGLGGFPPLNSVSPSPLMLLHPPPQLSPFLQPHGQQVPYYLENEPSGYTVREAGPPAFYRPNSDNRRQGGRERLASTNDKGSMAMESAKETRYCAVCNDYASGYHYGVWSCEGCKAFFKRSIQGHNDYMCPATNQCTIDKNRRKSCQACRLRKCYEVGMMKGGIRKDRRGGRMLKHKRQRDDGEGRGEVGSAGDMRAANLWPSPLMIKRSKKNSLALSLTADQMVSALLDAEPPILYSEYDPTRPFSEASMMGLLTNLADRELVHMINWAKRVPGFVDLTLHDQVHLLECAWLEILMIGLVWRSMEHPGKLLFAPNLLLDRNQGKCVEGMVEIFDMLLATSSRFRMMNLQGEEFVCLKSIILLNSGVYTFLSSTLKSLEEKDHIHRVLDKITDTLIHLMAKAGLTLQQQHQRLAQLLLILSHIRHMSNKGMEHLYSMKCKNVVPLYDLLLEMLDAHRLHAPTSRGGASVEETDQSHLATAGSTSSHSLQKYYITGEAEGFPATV
Chain of Thyrotropin receptor (Homo sapiens) (P16473 whole entry, looked up): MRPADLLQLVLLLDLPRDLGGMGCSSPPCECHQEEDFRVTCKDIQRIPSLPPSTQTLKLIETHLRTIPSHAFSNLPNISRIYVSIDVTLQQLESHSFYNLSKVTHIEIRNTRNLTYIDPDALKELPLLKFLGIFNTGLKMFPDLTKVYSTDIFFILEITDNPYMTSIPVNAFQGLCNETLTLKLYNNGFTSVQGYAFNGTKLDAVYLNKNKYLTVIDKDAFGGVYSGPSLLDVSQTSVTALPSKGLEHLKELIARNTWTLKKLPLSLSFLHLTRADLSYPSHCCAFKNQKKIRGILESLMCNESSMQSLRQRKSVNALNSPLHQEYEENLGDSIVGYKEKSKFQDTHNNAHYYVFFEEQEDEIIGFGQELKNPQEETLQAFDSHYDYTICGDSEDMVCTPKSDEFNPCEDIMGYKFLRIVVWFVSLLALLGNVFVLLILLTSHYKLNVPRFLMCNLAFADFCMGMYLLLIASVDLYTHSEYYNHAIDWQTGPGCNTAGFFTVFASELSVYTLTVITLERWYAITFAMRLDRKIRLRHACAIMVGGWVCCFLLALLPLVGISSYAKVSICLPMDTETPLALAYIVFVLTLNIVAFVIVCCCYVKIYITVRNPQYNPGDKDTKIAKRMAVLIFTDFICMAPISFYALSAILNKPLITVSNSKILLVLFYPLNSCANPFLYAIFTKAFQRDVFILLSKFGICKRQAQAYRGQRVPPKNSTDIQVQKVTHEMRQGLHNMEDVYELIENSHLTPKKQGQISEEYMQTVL
Chain of Estrogen receptor beta (Homo sapiens) (Q92731 whole entry, looked up): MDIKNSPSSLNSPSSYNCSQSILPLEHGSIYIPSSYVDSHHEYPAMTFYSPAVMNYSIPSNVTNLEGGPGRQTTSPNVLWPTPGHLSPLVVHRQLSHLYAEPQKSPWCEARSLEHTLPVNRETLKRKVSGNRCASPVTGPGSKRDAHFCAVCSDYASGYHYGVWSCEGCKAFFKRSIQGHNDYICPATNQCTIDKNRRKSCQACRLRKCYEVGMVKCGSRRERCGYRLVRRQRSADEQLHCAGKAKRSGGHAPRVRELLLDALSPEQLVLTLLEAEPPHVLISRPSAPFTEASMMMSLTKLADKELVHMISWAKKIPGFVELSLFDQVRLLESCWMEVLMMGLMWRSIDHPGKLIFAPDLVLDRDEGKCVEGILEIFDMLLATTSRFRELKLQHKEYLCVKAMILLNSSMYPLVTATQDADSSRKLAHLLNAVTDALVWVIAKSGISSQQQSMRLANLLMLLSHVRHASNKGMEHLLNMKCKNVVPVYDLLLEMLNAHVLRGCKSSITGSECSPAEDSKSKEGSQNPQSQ
Chain of Androgen receptor (Homo sapiens) (P10275 whole entry, looked up): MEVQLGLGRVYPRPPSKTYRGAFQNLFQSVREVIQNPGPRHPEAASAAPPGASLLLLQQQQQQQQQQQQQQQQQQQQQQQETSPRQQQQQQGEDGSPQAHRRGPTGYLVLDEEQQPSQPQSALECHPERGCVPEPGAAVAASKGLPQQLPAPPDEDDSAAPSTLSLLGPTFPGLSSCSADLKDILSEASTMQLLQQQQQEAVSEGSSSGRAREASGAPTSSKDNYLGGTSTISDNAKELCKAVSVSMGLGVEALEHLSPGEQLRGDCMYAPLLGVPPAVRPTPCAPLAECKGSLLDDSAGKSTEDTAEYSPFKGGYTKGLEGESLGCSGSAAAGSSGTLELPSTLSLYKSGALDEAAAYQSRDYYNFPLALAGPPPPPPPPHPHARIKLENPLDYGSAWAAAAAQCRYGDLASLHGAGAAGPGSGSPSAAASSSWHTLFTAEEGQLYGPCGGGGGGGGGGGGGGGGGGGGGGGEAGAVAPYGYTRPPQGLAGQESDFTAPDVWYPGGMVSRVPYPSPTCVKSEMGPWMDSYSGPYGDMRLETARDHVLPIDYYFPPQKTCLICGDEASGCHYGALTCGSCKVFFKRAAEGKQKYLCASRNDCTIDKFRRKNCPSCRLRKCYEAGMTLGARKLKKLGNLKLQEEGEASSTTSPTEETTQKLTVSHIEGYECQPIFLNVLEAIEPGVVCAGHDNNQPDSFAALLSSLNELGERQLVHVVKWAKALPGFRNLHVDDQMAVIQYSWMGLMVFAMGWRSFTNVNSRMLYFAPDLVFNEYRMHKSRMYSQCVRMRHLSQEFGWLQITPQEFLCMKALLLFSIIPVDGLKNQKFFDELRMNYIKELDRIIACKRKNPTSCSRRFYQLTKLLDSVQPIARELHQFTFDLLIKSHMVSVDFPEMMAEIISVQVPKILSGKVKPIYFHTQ

Compound | Potency [1] | Potency [2] | Potency [3] | Potency [4] | Potency [5] | Potency [6] | Potency [7] | outcome [8] | Potency [9] | Potency [10] | Potency [11] | Potency [12] | Potency [13] | Potency [14] | Potency [15] | Potency [16] | Potency [17] | Potency [18]
COc1ccc(-c2ccc3cc(C(=O)O)ccc3c2)cc1C12CC3CC(CC(C3)C1)C2 | inactive | inactive | inactive | inactive | inactive | inactive | inactive | inactive |  |  |  |  |  |  |  |  |  | 
CNCc1cc(F)ccc1Oc1ccc(Cl)c(Cl)c1 | inactive |  | inactive | inactive | inactive | 12.2 µM (active) |  | inactive | 54.5 µM (active) | inactive | 54.5 µM (active) | 27.3 µM (active) | inactive | inactive |  |  |  | 
CCCCC(CC)COC(=O)c1ccccc1C(=O)O (configuration not stated) | inactive | inactive |  | inactive | inactive |  |  | inactive |  |  | inactive |  |  |  | inactive | inactive |  | 
N#CC1(c2ccc(F)cc2)CCC(=O)CC1 | inactive |  |  | inactive | inactive | inactive | inactive | inactive | inactive | inactive | inactive | inactive | inactive | inactive | inactive | inactive | inactive | inactive
O=[N+]([O-])c1cc(Cl)c(Cl)c(Cl)c1Cl | 68.3 µM (active) |  | inactive | inactive | inactive | inactive | inactive | inactive |  |  |  | inactive |  |  | 24.2 µM (active) | inactive |  | 
CC1=NC(C)OC1C (configuration not stated) | inactive |  | inactive | inactive | inactive |  | inactive | inactive | inactive |  | inactive | inactive | inactive | inactive | inactive |  |  | inactive
